Eight compounds from PubChem BioAssay (Tox21) can be followed below.

Inconclusive results are not listed. A number with no mark means an inactive call. Active and inactive are the calls of the source. Calls come from the whole dose curve.
% is set by controls: 0 for no effect and ±100 for the full control effect; potency is the fitted concentration of half-maximal effect.

The nature of this experiment: qHTS assay to identify small molecule agonists of the progesterone receptor (PR) signaling pathway - cell viability counter screen (AID 1346799). Note: nearly all actives have a fitted effect of over 45% in size. Particulars: PR-UAS-bla HEK293T viability, CellTiter-Glo luminescence, 16 h; series mostly up to 92.4 µM; activity change, negative = cytotoxicity: at the top concentration. Summed up: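 Luminescence from CellTiter-Glo, added after the beta-lactamase FRET read in the same wells, gave cytotoxicity in PR-UAS-bla HEK293T cells treated with compounds for 16 hr at 37C.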
For orientation: In qHTS, concentration-response curves come from the screen itself.
In the case of `O=C1NCN(c2ccccc2)C12CCN(CC1COc3ccccc3O1)CC2` (stereo not drawn), the “activity change, negative = cytotoxicity” value is -11.3% [at 42.5 µM].

Take `O=C(CCCN1CCC2(CC1)C(=O)NCN2c1ccccc1)c1ccc(F)cc1`: the “activity change, negative = cytotoxicity” value is 3.18% [at 42.5 µM].

For the compound `CN(C)C(=S)[S-].CN(C)C(=S)[S-].[Cu+2]`, the Potency is 1.49 µM (active).

In the case of `C[C@H]1CC[C@@H]2[C@@H](C)[C@H]3[C@H](C[C@H]4[C@@H]5CC=C6CC(O[C@@H]7O[C@H](CO)[C@H](O)[C@H](O[C@@H]8O[C@H](CO)[C@@H](O)[C@H](O)[C@H]8O)[C@H]7O[C@H]7O[C@@H](C)[C@H](O)[C@@H](O)[C@H]7O)CC[C@]6(C)[C@H]5CC[C@]34C)N2C1` (stereo partly drawn), the Potency was 22.4 µM (active).

`CCOCn1c(-c2ccc(Cl)cc2)c(C#N)c(Br)c1C(F)(F)F`: the Potency was 12.2 µM (active).

Consider `C[C@@H]1CC[C@@]2(OC1)O[C@H]1[C@@H](O)[C@H]3[C@@H]4CC[C@H]5C[C@@H](O[C@@H]6O[C@H](CO)[C@H](O[C@@H]7O[C@H](CO)[C@@H](O)[C@H](O[C@@H]8OC[C@@H](O)[C@H](O)[C@H]8O)[C@H]7O[C@@H]7O[C@H](CO)[C@@H](O)[C@H](O[C@@H]8O[C@H](CO)[C@@H](O)[C@H](O)[C@H]8O)[C@H]7O)[C@H](O)[C@H]6O)[C@H](O)C[C@]5(C)[C@H]4CC[C@]3(C)[C@H]1[C@@H]2C`, for which the Potency is 14.5 µM (active).

`CCCCCCCCCCCCCC[P+](CCCCCC)(CCCCCC)CCCCCC` (tested in a mixture with another compound): the Potency is 27.3 µM (active).

For `O=C(O)COc1nc(Cl)c(Cl)cc1Cl`, the Potency was 27.9 µM (active).
